{
  "source": "PubChem BioAssay (NCATS)",
  "note": "A number with no mark means an inactive call. No rule for the calls is given here. Potency is read from the fitted curve at half-maximal effect.",
  "data": [
    {"test_system": "HIV-1 nucleocapsid protein NCp7 (binding to TG oligonucleotide)", "test": "HIV Nucleocapsid (AID 346);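 also: potency is for inhibitors that block NC binding and lower polarization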", "details": "HIV-1 NC / fluorescein-TGTGTGTG probe, fluorescence polarization", "summary_of_the_method": "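Reagents dispensed (10 nM TG4xF, 100 nM HIV-1 NC), plates spun, compounds pin-transferred, then incubated 1 hr at room temperature before FP imaging. Buffer: Hepes pH 7.5, 250mM NaCl, 1uM ZnCl2, 100 uM TCEP, 5 mM 2-mercaptoethanol.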", "units": {"Potency": "µM"}, "values": [
      {"smiles": "CS(=O)(=O)N1CCC[C@@]2(CCN(Cc3ccc(C#N)cc3)C2)C1", "Potency": "> 20"},
      {"smiles": "Cc1noc(C)c1-c1cncnc1NCc1cccnc1", "Potency": "> 20"},
      {"smiles": "Cn1cccc1C(=O)N1CCC2(CC1)CCN(c1ccccc1)CC2", "Potency": "> 20"},
      {"smiles": "COc1cccc(Cn2c(=O)c(-c3cn(C)c4ccccc34)nc3cncnc32)c1", "Potency": "> 20"},
      {"smiles": "O=C(c1cc(C(F)(F)F)cc(C(F)(F)F)c1)N1CCC2(CC1)CN(c1ncccn1)C2", "Potency": "> 20"},
      {"smiles": "COC(=O)N1CCC2(CC1)CCN(c1cccc(-c3ccccc3)c1)CC2", "Potency": "> 20"},
      {"smiles": "COc1ccc(-c2nc3cnc(N4CCOCC4)nc3n(-c3ccc(OC)cc3)c2=O)cc1", "Potency": "> 20"},
      {"smiles": "CN1CC[C@@]2(CCCN(C(=O)c3cc(C(F)(F)F)cc(C(F)(F)F)c3)C2)C1", "Potency": "> 20"},
      {"smiles": "CC(=O)N1CCC2(CCCN(Cc3ccc(C#N)cc3)C2)CC1", "Potency": "> 20"},
      {"smiles": "CN(C)c1ncc2nc(-c3cccs3)c(=O)n(C)c2n1", "Potency": "> 4"},
      {"smiles": "Cc1cnc(CNc2ncnc3ccc(-c4ccc(N(C)C)cc4)cc23)cn1", "Potency": "> 20"},
      {"smiles": "CC(C)NC(=O)N1CCCC2(CCN(C(=O)c3ccncc3)CC2)C1", "Potency": "> 20"},
      {"smiles": "COc1cccc(Nc2ncc3nc(-c4ccccc4)c(=O)n(C4CC4)c3n2)c1", "Potency": "> 20"},
      {"smiles": "CN(C)c1ncc2nc(-c3ccccc3)c(=O)n(-c3ccccc3)c2n1", "Potency": "> 20"},
      {"smiles": "Cc1cccc(CNc2cc(-c3cccnc3)ncn2)c1", "Potency": "> 20"},
      {"smiles": "CN(C)c1ncnc2ccc(-c3cccc(NS(C)(=O)=O)c3)cc12", "Potency": "> 20"},
      {"smiles": "CN(C)c1ncc2nc(-c3ccc(Cl)cc3)c(=O)n(-c3ccccc3)c2n1", "Potency": "> 4"},
      {"smiles": "O=c1cnc2cnc(Oc3cccc(Cl)c3)nc2n1CCc1ccccc1", "Potency": "> 20"},
      {"smiles": "COc1cccc(Cn2c(=O)cnc3cncnc32)c1", "Potency": "> 20"},
      {"smiles": "O=C(c1csnn1)N1CCC[C@@]2(CCN(Cc3cc(C(F)(F)F)cc(C(F)(F)F)c3)C2)C1", "Potency": "> 20"},
      {"smiles": "CNc1nc(-c2ccccc2C)nc2ccccc12", "Potency": "> 20"},
      {"smiles": "Cc1ccccc1-c1ccc2ncnc(N3CCNCC3)c2c1", "Potency": "> 20"},
      {"smiles": "Cc1cnc(CNc2ccnc(-c3cccnc3)n2)cn1", "Potency": "> 20"},
      {"smiles": "O=C(Oc1ccccc1)N1CCC2(CCCN(c3ccncc3)C2)CC1", "Potency": "> 20"},
      {"smiles": "O=C(c1ccncc1)N1CCC2(CCCN(C(c3ccccc3)c3ccccc3)C2)CC1", "Potency": "> 20"},
      {"smiles": "N#Cc1cccc(-c2nc(N3CCNCC3)c3ccccc3n2)c1", "Potency": "> 20"},
      {"smiles": "COc1ccc(NC(=O)N2CC[C@@]3(CCCN(C(=O)c4cnccn4)C3)C2)cc1", "Potency": "> 20"},
      {"smiles": "CCNc1ncc2nc(-c3ccccc3)c(=O)n(Cc3cccs3)c2n1", "Potency": "> 20"},
      {"smiles": "Cc1noc(C)c1-c1nccc(NCc2cccs2)n1", "Potency": "> 20"},
      {"smiles": "Cc1ccccc1-c1cc(-n2ccnc2)ncn1", "Potency": "> 20"},
      {"smiles": "COc1ccccc1CNc1cc(-c2ccccc2CN(C)C)ncn1", "Potency": "> 20"},
      {"smiles": "CN1CCN(c2ncc3nc(CCc4ccccc4)c(=O)n(CCC#N)c3n2)CC1", "Potency": "> 20"},
      {"smiles": "O=c1c(-c2cccs2)nc2cncnc2n1Cc1ccc(F)cc1", "Potency": "> 20"},
      {"smiles": "Cc1noc(C)c1-c1cc(N(C)Cc2ccco2)ncn1", "Potency": "> 20"},
      {"smiles": "COC(=O)N1CCC2(CC1)CN(c1ccncc1)C2", "Potency": "> 20"},
      {"smiles": "COc1ccc(C(=O)N2CCC3(CC2)CN(C(=O)Nc2ccccc2)C3)cc1", "Potency": "> 20"},
      {"smiles": "c1ccc(C(c2ccccc2)N2CCC3(CCNCC3)CC2)cc1", "Potency": "> 20"},
      {"smiles": "O=C(c1cc(C(F)(F)F)cc(C(F)(F)F)c1)N1CCC[C@@]2(CCN(Cc3nccs3)C2)C1", "Potency": "> 20"},
      {"smiles": "CC(=O)NCCNc1nc(-c2ccc(N(C)C)cc2)nc2ccccc12", "Potency": "> 20"},
      {"smiles": "COc1ccc(CNc2ncncc2-c2ccoc2)c(OC)c1", "Potency": "> 20"}
    ]}
  ]
}
